Screens deposited in PubChem BioAssay by National Center for Advancing Translational Sciences (NCATS).
An excerpt weighted towards active compounds, which were near 2.7% of everything screened.
GLP1R inv ag: GLP-1 receptor (human) inverse agonism. 410,000 compounds, 1.6% hits. HEK293 GLP-1R CRE-luciferase, luminescence, 24 h; GLP-1R form is constitutively active. AID 624417. Potency, µM (top dose mostly 38.3 µM), without a hit: at the top dose activity change, negative = inhibition, most hits filed as inhibitors; also: % is scaled to controls: 0 for no effect and ±100 for the full control effect; nearly all actives have a fitted effect of over 55% in size
Target sequence (P43220 whole entry, looked up): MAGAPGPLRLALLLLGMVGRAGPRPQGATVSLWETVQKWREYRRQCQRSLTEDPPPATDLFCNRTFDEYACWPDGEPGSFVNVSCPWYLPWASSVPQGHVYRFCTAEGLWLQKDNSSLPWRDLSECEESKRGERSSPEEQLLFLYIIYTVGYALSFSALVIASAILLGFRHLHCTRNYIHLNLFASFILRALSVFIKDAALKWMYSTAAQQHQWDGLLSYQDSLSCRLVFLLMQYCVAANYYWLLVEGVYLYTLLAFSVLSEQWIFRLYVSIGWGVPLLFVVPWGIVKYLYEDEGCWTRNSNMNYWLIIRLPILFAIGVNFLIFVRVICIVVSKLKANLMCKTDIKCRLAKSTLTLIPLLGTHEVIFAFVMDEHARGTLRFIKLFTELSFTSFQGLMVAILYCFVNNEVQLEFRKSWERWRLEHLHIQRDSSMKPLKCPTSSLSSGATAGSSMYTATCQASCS
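Luminescence readout: a drop in cAMP-driven luciferase signal flags inverse agonism at a constitutively active GLP-1R stably expressed in HEK293. Compound exposure lasted 24 hr at 37 deg C, 5% CO2.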
GLP-1R agonist: activates the human GLP-1 receptor | P43220 | HEK293 GLP-1R CRE-luciferase, luminescence, 4-6 h; cells express a hypersensitive GLP-1R form | Potency, µM (doses to about 45.6 µM), without a hit: at the top dose activation, hits mostly activators | 380,000 compounds, 0.007% hits | AID 624172; also: % of control where 0% means no effect
a7 integrin act: activators of alpha7 integrin expression for muscular dystrophy | alpha7betagal myoblasts, beta-gal FDG fluorescence, 48 h | Potency, µM (series often up to 38.3 µM), for the others: at the top dose activation, usual class: activators | 350,000 compounds, 0.064% hits;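 also: 100% = response of the positive control SU9516; nearly all actives have a fitted effect of over 60% in size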
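alpha7betagal+/- myoblasts (passage 13, 250/well) treated 48 h at 37C with compounds at 1:260 dilution of DMSO stock. Lysed, then beta-galactosidase activity read as FDG fluorescence (ex 480/em 540) after 30 min, with pre-read for autofluorescence.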
GLP1R cytotox: cytotoxicity in counter-screen for GLP-1R inverse agonists; HEK293 cAMP-luciferase reporter cells, luminescence, 24 h; Potency, µM (top dose mostly 38.3 µM), for the others: top-dose activity change, negative = inhibition, usual class: inhibitors; 410,000 compounds, 0.13% hits; AID 624418;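 also: loss of luciferase light is scored as toxicity; % is scaled to controls: 0 for no effect and ±100 for the full control effect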
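Step one: seed cells (200 cells/uL, DMEM with 10% Nu serum, 1% pen-strep). Step two: 12-hour incubation at 37 deg C. Step three: pin 23 nL compound, incubate 24 hr. Step four: add luciferase reagent, read luminescence 12 min later.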
BRCA1 expr act: increases BRCA1 expression | MCF7-BRCA1-FFLuc reporter, luminescence, 48 h; response scale: scaled: vehicle 0%, 10 µM genistein 100% | AID 624202 | Potency, µM (titrated, usually from 46.1 µM), without a hit: top-dose activation, hits mostly activators | 380,000 compounds, 1.1% hits; also: nearly all actives have a fitted effect of over 80% in size
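Using MCF7 cells harboring a BRCA1 firefly luciferase reporter, plated 2 h before compound pinning, the screen measured luminescence after 48 h incubation. Responses were normalized to DMSO and 10 microM genistein, then fitted for concentration-effect.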
* = called active by the depositor. Calls follow the shape of the dose curve; as a rule, active = well fitted curve in the direction sought with a large enough effect; inconclusive = small, poorly fitted or top-dose-only effect, or another doubt; inactive = no such curve, though single readings can be large; an effect the other way counts as inactive or inconclusive. Potency is read from the fitted curve at half-maximal effect.

How did O=C(NC(=S)N1CCN(c2ccc(C(F)(F)F)cc2[N+](=O)[O-])CC1)c1cccs1 do in these assays?
GLP1R inv ag: 0.0%; GLP-1R agonist: -16.1%; a7 integrin act: -41.8%; GLP1R cytotox: 10µM*; BRCA1 expr act: -45.2%

How did Cc1ccc(C(NC(=O)C2CCCCC2)c2c(O)ccc3ccccc23)cc1 (configuration not stated) do in these assays?
GLP1R inv ag: 4.47µM*; GLP-1R agonist: -26.2%; a7 integrin act: -20.0%; GLP1R cytotox: inconclusive; BRCA1 expr act: -71.1%

What do the screens show for `CCCCC[C@@H](C)N1C[C@@H](COCc2ccccc2)Oc2cc(N3CC[C@H](O)C3)ccc2S1(=O)=O`?
GLP1R inv ag: inconclusive; GLP-1R agonist: 2.5%; GLP1R cytotox: -2.4%; BRCA1 expr act: -55.0%

Results for CC1(C(=O)NCc2cccc3ccccc23)CCN1Cc1ccccc1OC(F)F (configuration not stated) ?
GLP1R inv ag: 12.6µM*; GLP-1R agonist: 2.2%; GLP1R cytotox: -15.0%; BRCA1 expr act: -10.0%

Results for CC(C)CCn1cnc2c(cnn2-c2ccc(F)cc2)c1=O ?
GLP1R inv ag: 5.2%; GLP-1R agonist: 4.0%; a7 integrin act: 0.3%; GLP1R cytotox: 3.7%; BRCA1 expr act: 8.91µM*

What do the screens show for `COc1cccc(C(=O)Nc2ccc3nc(SCCOc4ccccc4)sc3c2)c1`?
GLP1R inv ag: -5.6%; GLP1R cytotox: -5.8%; BRCA1 expr act: 7.2%

What do the screens show for `C(=C\c1ccccc1)/C=N/N1CCN(c2ccccn2)CC1`?
GLP1R inv ag: 3.55µM*; GLP-1R agonist: 8.1%; a7 integrin act: -7.8%; GLP1R cytotox: -1.8%; BRCA1 expr act: inconclusive

Results for Cc1cccc(C(=O)N=c2sccn2C)c1[N+](=O)[O-] ?
GLP1R inv ag: 30.8%; GLP-1R agonist: -0.9%; a7 integrin act: 14.1%; GLP1R cytotox: -21.8%; BRCA1 expr act: 5.01µM*

Results for COc1ccc(-c2nc(CSCC(=O)N3CCN(C)CC3)c(C)o2)cc1OC ?
GLP1R inv ag: 17.9%; GLP-1R agonist: 6.4%; a7 integrin act: -5.1%; GLP1R cytotox: 1.8%; BRCA1 expr act: 9.2%

What do the screens show for `Nc1cccc(/C=C2\C=Cc3ccccc32)c1`?
BRCA1 expr act: -35.0%

Results for C/C(=N\N(c1ccccc1)c1ccccc1)c1ccco1 ?
GLP1R inv ag: 8.91µM*; GLP-1R agonist: -2.6%; a7 integrin act: 27.2%; GLP1R cytotox: 9.3%; BRCA1 expr act: 0.0%

What do the screens show for `Cc1ccc(N2CC(NC(=O)c3ccc(S(=O)(=O)N4CCOCC4)cc3)CC2=O)cc1C` (configuration not stated)?
GLP1R inv ag: -4.6%; GLP1R cytotox: -9.2%

What do the screens show for `Cc1csc2c(N3CCCCC3)ncnc12`?
GLP1R inv ag: 34.3%; GLP-1R agonist: inconclusive; a7 integrin act: 1.2%; GLP1R cytotox: -6.1%; BRCA1 expr act: 11.2µM*

How did Cc1nc2c(O)c3c(c(O)c2nc1C)C1C=CC3CC1 do in these assays?
GLP1R inv ag: inconclusive; GLP-1R agonist: -5.2%; a7 integrin act: -0.1%; GLP1R cytotox: 5.62µM*; BRCA1 expr act: -84.9%

What do the screens show for `Cc1ccc(/C=C/C(=O)Nc2ccc(N(C)C)cc2)o1`?
GLP1R inv ag: -14.5%; GLP-1R agonist: -8.3%; a7 integrin act: -1.4%; GLP1R cytotox: -33.6%; BRCA1 expr act: 3.98µM*

Results for CCOC(=O)C1CCC(CN(Cc2ccc(OC)cc2)S(=O)(=O)c2ccc(F)c(C(=O)Nc3c(C)cccc3C)c2)CC1 (configuration not stated) ?
GLP1R inv ag: 2µM*; GLP1R cytotox: -1.0%

How did CCC(C(=O)N1CCN(c2ccccc2)CC1)n1nc(C)c2sc3ccccc3c2c1=O (configuration not stated) do in these assays?
GLP1R inv ag: -7.6%; GLP1R cytotox: 11.4%

Results for Cc1ccc(NC(=O)c2ccc(=O)n(Cc3ccccc3C)c2)c(C)c1 ?
GLP1R inv ag: -24.6%; GLP-1R agonist: 12.4%; GLP1R cytotox: -4.2%; BRCA1 expr act: -4.3%
